Drawing on PubChem BioAssay (EPA / NIEHS), this text covers outcome and AC50 for 4 compounds.

One may read the AC50 as the midpoint of the concentration-response curve, whichever way the signal moves.

Holding throughout (settings): mRNA level, 48 h; actives raise or lower the signal
Read-out in test [1]: Cytochrome P450 (CYP24A1), CYP24A1 (gene 1591)
In words: LTEA_HepaRG_CYP24A1: Life Technologies and Expression Analysis (LTEA) Assay for Cytochrome P450 (CYP24A1) using HepaRG (AID 2283478). The procedure, abridged:
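HepaRG, 48 h chemical exposure, 8-pt half-log CRC from 100 uM, 0.5% DMSO vehicle, duplicates. Endpoint: CYP24A1 mRNA by Fluidigm TaqMan qRT-PCR, normalized ACTB/GAPDH/POLR2A; gain/loss fit vs DMSO.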

Read-out in test [2]: cysteine-aspartic acid protease (CASP8), CASP8 (gene 841)
In words: LTEA_HepaRG_CASP8: Life Technologies and Expression Analysis (LTEA) Assay for cysteine-aspartic acid protease (CASP8) using HepaRG (AID 2283480). Put shortly:
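HepaRG, 48 h exposure, duplicate wells; 8 conc, half-log from 100 uM, 0.5% DMSO. Serum-free induction medium. CASP8 mRNA by TaqMan qRT-PCR, norm. ACTB/GAPDH/POLR2A; gain/loss fitted vs DMSO.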

Read-out in test [3]: Cytochrome P450 (CYP2B6), CYP2B6 (gene 1555)
In words: LTEA_HepaRG_CYP2B6: Life Technologies and Expression Analysis (LTEA) Assay for Cytochrome P450 (CYP2B6) using HepaRG (AID 2283481). Put shortly:
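HepaRG cells plated 48 h, switched to serum-free induction medium, then dosed 48 h (8 points, half-log from 100 uM, 0.5% DMSO). RNA isolated; CYP2B6 expression measured by qRT-PCR; gain or loss fitted relative to DMSO.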

Read-out in test [4]: Cytochrome P450 2C19 (Homo sapiens) (UniProt P33261)
In words: LTEA_HepaRG_CYP2C19: Life Technologies and Expression Analysis (LTEA) Assay for CYP2C19 using HepaRG (AID 2283482). The procedure, abridged:
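Transcript levels of CYP2C19 were quantified by qRT-PCR after HepaRG cells were treated for 48 hours with test chemicals up to 100 uM (eight half-log concentrations, 0.5% DMSO vehicle). Gain or loss of signal was fitted relative to DMSO.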

Read-out in test [5]: CYP2C8 (gene 1558)
In words: LTEA_HepaRG_CYP2C8: Life Technologies and Expression Analysis (LTEA) Assay for CYP2C8 using HepaRG (AID 2283483). The procedure, abridged: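 CYP2C8 mRNA induction or loss, by qRT-PCR normalized to ACTB/GAPDH/POLR2A, is read in HepaRG cells after 48 h treatment. Concentrations run from 100 uM down in half-log dilutions, with 0.5% DMSO as vehicle and baseline.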

Read-out in test [6]: CYP2C9 (gene 1559)
In words: LTEA_HepaRG_CYP2C9: Life Technologies and Expression Analysis (LTEA) Assay for CYP2C9 using HepaRG (AID 2283484). Put shortly: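 Cells plated 48 h, switched to serum-free induction medium, then treated in duplicate for 48 h at eight concentrations (max 100 uM, 0.5% DMSO). RNA then analysed by qRT-PCR for CYP2C9; curves fitted in both directions relative to DMSO.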

Read-out in test [7]: CYP2E1 (gene 1571)
In words: LTEA_HepaRG_CYP2E1: Life Technologies and Expression Analysis (LTEA) Assay for CYP2E1 using HepaRG (AID 2283485). The procedure, abridged: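 HepaRG cells, plated 48 h, then exposed 48 h in serum-free induction medium to eight half-log concentrations from 100 uM in 0.5% DMSO, duplicate. CYP2E1 mRNA by qRT-PCR, normalized to ACTB/GAPDH/POLR2A; bidirectional fit versus DMSO.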

Read-out in test [8]: CYP4A11 (gene 1579)
In words: LTEA_HepaRG_CYP4A11: Life Technologies and Expression Analysis (LTEA) Assay for CYP4A11 using HepaRG (AID 2283486). The procedure, abridged: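 HepaRG, 48 h chem exposure, 8 conc (100 uM top, half-log), 0.5% DMSO vehicle; qRT-PCR readout, housekeeping-gene normalized; bidirectional curve fit vs DMSO baseline.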

Read-out in test [9]: Pro-epidermal growth factor (Homo sapiens) (UniProt P01133)
In words: LTEA_HepaRG_EGF: Life Technologies and Expression Analysis (LTEA) Assay for Epidermal growth factor (EGF) using HepaRG (AID 2283489). Put shortly:
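HepaRG, 48 h dosing, 100 uM top, half-log x8, 0.5% DMSO. Readout: TaqMan qRT-PCR (Fluidigm array), housekeeping-normalized. Gain or loss of signal fit vs DMSO.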

Read-out in test [10]: Early growth response protein 1 (EGR1) transcription factor, EGR1 (gene 1958)
In words: LTEA_HepaRG_EGR1: Life Technologies and Expression Analysis (LTEA) Assay for Early growth response protein 1 (EGR1) transcription factor using HepaRG (AID 2283490). The procedure, abridged:
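Read-out is EGR1 mRNA level by qRT-PCR, normalized to three housekeeping genes and analysed for gain or loss of signal against 0.5% DMSO. Source cells: human HepaRG, treated 48 h at up to 100 uM in half-log dilutions.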

Read-out in test [11]: Ezrin (EZR), EZR (gene 7430)
In words: LTEA_HepaRG_EZR: Life Technologies and Expression Analysis (LTEA) Assay for Ezrin (EZR) using HepaRG (AID 2283491). The procedure, abridged: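 Gain or loss of EZR mRNA is scored relative to 0.5% DMSO in human HepaRG cultures treated 48 h with test chemicals in duplicate, eight half-log concentrations from 100 uM.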

Read-out in test [12]: Fatty Acid-Binding Protein 1 (FABP1), FABP1 (gene 2168)
In words: LTEA_HepaRG_FABP1: Life Technologies and Expression Analysis (LTEA) Assay for Fatty Acid-Binding Protein 1 (FABP1) using HepaRG (AID 2283494). The procedure, abridged: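 HepaRG, 48 h post-plating switched to serum-free induction medium, then dosed 48 h (duplicate, 8 pts, ≤100 uM, 0.5% DMSO). RNA → Fluidigm TaqMan qRT-PCR, FABP1 normed to ACTB/GAPDH/POLR2A. Bidirectional curve fit vs DMSO.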

Read-out in test [13]: Cytochrome P450 7A1 (Homo sapiens) (UniProt P22680)
In words: LTEA_HepaRG_CYP7A1: Life Technologies and Expression Analysis (LTEA) Assay for Cytochrome P450 7A1 (CYP7A1) using HepaRG (AID 2283496). Put shortly: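 HepaRG cells plated 48 h, then switched to serum-free induction medium and exposed in duplicate for 48 h to 8-point half-log series from 100 uM in 0.5% DMSO. CYP7A1 mRNA by qRT-PCR (TaqMan), normalized to ACTB/GAPDH/POLR2A; bidirectional fit versus DMSO.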

Read-out in test [14]: Glutathione S-Transferase (GSTA2), GSTA2 (gene 2939)
In words: LTEA_HepaRG_GSTA2: Life Technologies and Expression Analysis (LTEA) Assay for Glutathione S-Transferase (GSTA2) using HepaRG (AID 2283497). Put shortly:
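HepaRG, 48 h dosing, 8-pt half-log CRC from 100 uM, 0.5% DMSO vehicle, n=2; RNA → Fluidigm TaqMan qRT-PCR; GSTA2 vs ACTB/GAPDH/POLR2A; gain/loss fit vs DMSO.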

Read-out in test [15]: Cytochrome P450 (CYP1A2), CYP1A2 (gene 1544)
In words: LTEA_HepaRG_CYP1A2: Life Technologies and Expression Analysis (LTEA) Assay for Cytochrome P450 (CYP1A2) using HepaRG (AID 2283479). Put shortly: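 CYP1A2 transcript induction or loss, quantified by Fluidigm qRT-PCR against three housekeeping genes, was fitted bidirectionally against 0.5% DMSO controls. Human HepaRG cells received eight half-log concentrations from 100 uM over 48 h.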

Read-out in test [16]: Cytochrome P450 3A4 (Homo sapiens) (UniProt P08684)
In words: LTEA_HepaRG_CYP3A4: Life Technologies and Expression Analysis (LTEA) Assay for CYP3A4 using HepaRG (AID 2283487). Put shortly:
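In a human hepatic line (HepaRG), duplicate wells were treated 48 h with up to 100 uM chemical in half-log dilutions. Endpoint: CYP3A4 mRNA induction or loss relative to 0.5% DMSO vehicle, by qRT-PCR.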

Read-out in test [17]: Cytochrome P450 3A7 (Homo sapiens) (UniProt P24462)
In words: LTEA_HepaRG_CYP3A7: Life Technologies and Expression Analysis (LTEA) Assay for CYP3A7 using HepaRG (AID 2283492). The procedure, abridged: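 Human HepaRG liver cells, 48 h post-plating, switched to serum-free induction medium and exposed in duplicate for 48 h. Dosing: 100 uM top, half-log dilutions, 8 points, 0.5% DMSO vehicle. Read-out: CYP3A7 mRNA, gain or loss fitted against DMSO baseline.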

Read-out in test [18]: CYP3A5 (gene 1577)
In words: LTEA_HepaRG_CYP3A5: Life Technologies and Expression Analysis (LTEA) Assay for CYP3A5 using HepaRG (AID 2283493). The procedure, abridged: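 HepaRG cells, plated 48 h then in serum-free induction medium, dosed in duplicate for 48 h with eight half-log concentrations up to 100 uM in 0.5% DMSO. Gene mRNA by Fluidigm TaqMan qRT-PCR, normalized to ACTB, GAPDH, POLR2A.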

Read-out in test [19]: Cytochrome P450 4A22 (Homo sapiens) (UniProt Q5TCH4)
In words: LTEA_HepaRG_CYP4A22: Life Technologies and Expression Analysis (LTEA) Assay for Cytochrome P450 4A22 (CYP4A22) using HepaRG (AID 2283495). The procedure, abridged: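 Readout is CYP4A22 transcript induction or loss, quantified by qRT-PCR and normalized to ACTB, GAPDH and POLR2A. Human HepaRG cells receive test chemicals for 48 h at eight half-log concentrations from 100 uM in 0.5% DMSO.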

The source made the active and inactive calls. How the source made its calls: active means hit-call score of the fitted dose curve at least 0.9, where 1 is the maximum; inactive means score below 0.9.

Chain of Cytochrome P450 3A7 (Homo sapiens) (P24462 whole entry, looked up): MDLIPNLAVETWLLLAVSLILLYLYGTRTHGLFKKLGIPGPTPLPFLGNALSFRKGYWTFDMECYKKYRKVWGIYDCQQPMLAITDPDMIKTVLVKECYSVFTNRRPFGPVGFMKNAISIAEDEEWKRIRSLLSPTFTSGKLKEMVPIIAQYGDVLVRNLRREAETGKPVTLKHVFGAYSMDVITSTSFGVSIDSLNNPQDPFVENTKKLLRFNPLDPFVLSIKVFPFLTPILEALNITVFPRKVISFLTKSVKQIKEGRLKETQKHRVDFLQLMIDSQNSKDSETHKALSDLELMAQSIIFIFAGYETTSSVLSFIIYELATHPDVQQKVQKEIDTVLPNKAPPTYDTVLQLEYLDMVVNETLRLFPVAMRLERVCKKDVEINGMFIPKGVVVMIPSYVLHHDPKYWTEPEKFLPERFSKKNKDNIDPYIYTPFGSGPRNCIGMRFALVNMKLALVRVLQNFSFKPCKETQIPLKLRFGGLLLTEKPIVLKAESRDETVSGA
Chain of Cytochrome P450 2C19 (Homo sapiens) (P33261 whole entry, looked up): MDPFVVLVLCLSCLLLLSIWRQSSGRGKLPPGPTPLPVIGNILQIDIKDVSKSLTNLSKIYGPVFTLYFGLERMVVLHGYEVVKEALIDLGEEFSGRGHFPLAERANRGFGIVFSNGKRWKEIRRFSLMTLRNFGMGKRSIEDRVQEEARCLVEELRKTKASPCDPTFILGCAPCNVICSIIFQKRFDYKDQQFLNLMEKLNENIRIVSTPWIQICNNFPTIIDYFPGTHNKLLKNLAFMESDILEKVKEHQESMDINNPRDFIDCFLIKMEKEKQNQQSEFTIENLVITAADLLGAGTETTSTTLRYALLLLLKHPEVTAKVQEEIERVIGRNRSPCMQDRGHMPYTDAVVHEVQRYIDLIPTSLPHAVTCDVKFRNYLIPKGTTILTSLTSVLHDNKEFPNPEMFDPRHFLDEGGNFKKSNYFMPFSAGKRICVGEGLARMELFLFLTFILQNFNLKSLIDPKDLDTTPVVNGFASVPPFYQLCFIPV
Chain of Cytochrome P450 3A4 (Homo sapiens) (P08684 whole entry, looked up): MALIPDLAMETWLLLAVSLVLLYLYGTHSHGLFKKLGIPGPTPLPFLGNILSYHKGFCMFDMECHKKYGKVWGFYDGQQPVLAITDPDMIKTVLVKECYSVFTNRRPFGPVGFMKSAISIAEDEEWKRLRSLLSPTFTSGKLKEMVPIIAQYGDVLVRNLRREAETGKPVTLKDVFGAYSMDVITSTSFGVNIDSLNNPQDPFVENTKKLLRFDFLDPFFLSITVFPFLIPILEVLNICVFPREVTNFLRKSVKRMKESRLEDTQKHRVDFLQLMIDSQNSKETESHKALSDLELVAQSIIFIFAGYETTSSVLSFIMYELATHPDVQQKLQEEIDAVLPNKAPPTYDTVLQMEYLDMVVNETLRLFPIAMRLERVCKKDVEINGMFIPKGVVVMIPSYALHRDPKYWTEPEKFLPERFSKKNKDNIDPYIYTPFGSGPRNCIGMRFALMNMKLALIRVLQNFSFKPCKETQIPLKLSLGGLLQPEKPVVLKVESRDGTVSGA

Turning to `Cn1cc[nH]c1=S`, the outcome in [1], in test [2], in [3], in test [4], in test [5] and in [6] was inactive. Also, the compound was classed as inactive in test [7], in [8], in [9], in test [10], in test [11] and in test [12]. Further, the result in test [13] and in test [14] was inactive.

Take `Cn1c(=O)c2[nH]cnc2n(C)c1=O`: the outcome in test [1], in test [15], in test [2], in test [3], in test [4] and in test [5] was inactive. For the same compound, the result in test [7], in test [8], in test [16], in test [9], in [10] and in [11] was inactive. In addition, the compound was called inactive in test [17], in test [18], in test [13] and in test [14].

`CCCCCCOC(=O)CC(CC(=O)OCCCCCC)(OC(=O)CCC)C(=O)OCCCCCC`: the result in test [1], in [15], in test [2], in test [4], in [5] and in test [6] was inactive. Moreover, the compound was called inactive in test [7], in test [8], in test [9], in test [10], in test [11] and in test [17]. Also, the compound was called inactive in [18], in test [12], in [19], in [13] and in test [14]. The AC50 in [3] is 12.3 µM (active).

Regarding `O=S1(=O)CCCO1`, the result in test [1], in test [15], in test [2], in test [3], in test [4] and in test [5] was inactive. Also, the outcome in [6], in [7], in test [8], in [9], in [10] and in test [11] was inactive. The compound was called inactive in test [17], in test [18], in test [12], in test [19], in test [13] and in [14].
